# Bioassay records as filed in PubChem BioAssay.
# In the library only some 0.9% were active in any assay of this set; here they are far more common.
# B2AR arrestin = recruits beta-arrestin to the human beta2-adrenergic receptor; P07550; beta-arrestin recruitment to beta2AR, cell-based reporter; Potency, µM (series often up to 46.1 µM), for inactives: at the highest dose activation, most hits filed as activators; hit rate 0.02% among 330,000; AID 492947;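 further: potency means the concentration at half of the fitted maximal effect; 0% = DMSO controls and full agonism = EC100 isoproterenol or metaproterenol; nearly all actives have a fitted effect of over 65% in size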
# Target sequence (P07550 whole entry, looked up): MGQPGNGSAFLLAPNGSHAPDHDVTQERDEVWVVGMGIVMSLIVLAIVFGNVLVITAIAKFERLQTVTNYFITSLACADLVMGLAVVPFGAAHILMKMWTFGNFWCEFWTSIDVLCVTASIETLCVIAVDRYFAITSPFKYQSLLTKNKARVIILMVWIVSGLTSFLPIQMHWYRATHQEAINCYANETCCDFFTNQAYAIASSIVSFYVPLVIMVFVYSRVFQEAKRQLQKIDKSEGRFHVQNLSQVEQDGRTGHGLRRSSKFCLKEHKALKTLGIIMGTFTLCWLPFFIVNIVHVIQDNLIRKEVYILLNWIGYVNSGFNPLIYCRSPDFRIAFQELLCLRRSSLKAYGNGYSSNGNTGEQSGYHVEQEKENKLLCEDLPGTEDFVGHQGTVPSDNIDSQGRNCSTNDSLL
# L3MBTL1 inh-1 = L3MBTL1 (human) inhibition; Q9Y468; AlphaScreen L3MBTL1–H3K9me1 peptide binding; Potency, µM (titrated, usually from 57.1 µM), without a hit: top-dose activity, negative = inhibition, most hits filed as inhibitors; hit rate 0.66% among 230,000; further: potency means the concentration at half of the fitted maximal effect; on the % scale 0 is the no-effect control and ±100 the full control effect; nearly all actives have a fitted effect of over 60% in size
#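 L3MBTL1 (50 nM) pre-complexed 30 min with biotinylated H3(1-15)K9me1 peptide (75 nM), then compounds added for 30 min at room temperature; AlphaScreen streptavidin donor/nickel chelate acceptor beads (10 ug/mL final) read after 30 min dark incubation.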
# CtBP-E1A blk = blocks the CtBP interaction with E1A | AlphaScreen GST-E1A/His-CtBP binding, 1536-well; active compounds read low | activity change, % (no concentration beside the values) | hit rate 0.49% among 340,000 | AID 651724; in the data active means activity change below about -65%; inconclusive means mostly about -30% to -63%; further: on the % scale 0 is the no-effect control and ±100 the full control effect
#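 In 5 uL wells, 23 nL compound meets equimolar GST-E1A and His-CtBP (5X stock 125 nM each) for 2 h, 37 °C. Beads (5X, 50 ug/mL) then 1 h, 37 °C, dark.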
# Eya2 inh = Eya2 (human) phosphatase inhibition. Potency, µM (highest dose often 76.9 µM), inactives show at the top dose activity, negative = inhibition, actives largely listed as inhibitors. AID 488837. recombinant Eya2, OMFP fluorescence dephosphorylation (OMFP is methylfluorescein phosphate). hit rate 0.006% among 330,000; further: potency means the concentration at half of the fitted maximal effect; on the % scale 0 is the no-effect control and ±100 the full control effect
#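 Eya2 (0.2 uM) preincubated 10 min at ambient with compound, then OMFP substrate added at 50 uM; 10 min reaction in 50 mM HEPES pH 7.5, 50 mM NaCl, 5 uM MgCl2, 0.05% BSA, 1 mM DTT. Fluorescence read at Ex 485/Em 525 nm.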
# Six1-Eya2 inh = inhibitors of human Six1/Eya2 interaction; hit rate 0.56% among 360,000; AID 651725; activity change, % (test concentration not listed); AlphaScreen GST-Six1/His-Eya2 binding, biochemical; active compounds read low; Q15475+O00167; in the data active means activity change below about -65%; inconclusive means mostly about -30% to -63%; further: on the % scale 0 is the no-effect control and ±100 the full control effect
#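 Homogeneous AlphaScreen proximity assay pairing GST-Six1 with His-tagged Eya2 (added as 5X mix: 250 nM and 500 nM) in 50 mM Tris pH 8.0, 300 mM NaCl, 1 mM TCEP. Glutathione donor and nickel acceptor beads; 1 h, 37 °C, dark.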
# L3MBTL1 inh-2 = L3MBTL1 binding inhibition validated; L3MBTL1 methyl-lysine binding inhibition, biochemical qHTS; hit rate 91% among 500; shares compounds with L3MBTL1 inh-1; Potency, µM, actives largely listed as inhibitors; further: potency means the concentration at half of the fitted maximal effect; nearly all actives have a fitted effect of over 70% in size
# L3MBTL1 ctr = AlphaScreen signal inhibition, L3MBTL1 hit counter-screen; 500 tested, under 10 active; shares compounds with L3MBTL1 inh-1; AlphaScreen counterscreen, signal inhibition; Potency, µM (series often up to 57.1 µM), for inactives: top-dose activity change, negative = inhibition, usual class: inhibitors; further: potency means the concentration at half of the fitted maximal effect; 0% is about no effect
# Active calls of the source: *; u = inconclusive; x = no result shown; [ ] = another dose, or the depositor's remark. Unless noted, the call rests on the fitted dose curve; in most records, active means well fitted curve in the direction sought with a large enough effect; inconclusive means small, poorly fitted or top-dose-only effect, or another doubt; inactive means no such curve, though single readings can be large; an effect the other way counts as inactive or inconclusive.
SMILES,B2AR arrestin,L3MBTL1 inh-1,CtBP-E1A blk,Eya2 inh,Six1-Eya2 inh,others
CCS(=O)(=O)NCC(c1cccnc1)N1CCN(c2ccc(OC)cc2)CC1 (stereo unspecified),0%,x,-75*,-1%,1,
CCOC(=O)N(C)C[C@@H]1OCc2cnnn2CCCC(=O)N([C@H](C)CO)C[C@H]1C,x,x,3,x,3,
COc1ccccc1OCC(=O)N/N=C/c1cccc2cccnc12,0%,x,-86*,-18%,-74*,
CC(=O)c1ccc(S(=O)(=O)Nc2c(C)nn(C)c2C)cc1,-1%,28µM*,-1,25%,7,L3MBTL1 inh-2=u;L3MBTL1 ctr=2%
Cn1c2ccccc2c2cc([N+](=O)[O-])ccc21,0%,3%,1,5%,-4,
Cn1ccnc1C(=O)Cc1ccc([N+](=O)[O-])cc1,x,x,-85*,x,2,
O=C(N/N=C/c1cccc([N+](=O)[O-])c1O)C(O)(c1ccccc1)c1ccccc1,1%,17%,x,-21%,-22,
O=C1C(Cl)=C(N2CCCCC2)C(=O)N1c1ccccc1Cl,0%,38%,12,-22%,25,
C=CCSC1=N/C(=C\c2cc(OCC)c(OC(C)=O)c([N+](=O)[O-])c2)C(=O)S1,-1%,1.4µM*,-4,0%,-13,
O=S1(=O)CC(N2CCCCC2)CN1CCc1ccccc1 (stereo unspecified),x,x,1,x,6,
O=C1c2cc(CO)cc(O)c2C(=O)c2c(O[C@@H]3OC(CO)[C@@H](O)[C@@H](O)[C@@H]3O)cccc21 (stereo partly specified),x,x,-4,x,-3,
O=C(Nc1ccc2c(c1)Cc1ccccc1-2)c1cccnc1,-1%,7%,x,-5%,2,
CCOC(=O)C1=CCN(S(=O)(=O)c2ccccc2C)C1c1cccc(Br)c1 (stereo unspecified),x,x,9,x,1,
O=C(CN1CC(c2ccccc2)CC1=O)N/N=C/c1cc(Br)ccc1O (stereo unspecified),0%,-11%,-90*,-5%,-84*,
O=C1C=C(O)CC(c2ccco2)C1 (stereo unspecified),0%,14µM*,-13,6%,-22,L3MBTL1 inh-2=3*;L3MBTL1 ctr=-20%
N#C/C(=C\c1ccc(O)c(O)c1)C(=O)c1ccc(O)c(O)c1,0%,0.5µM*,-6,9%,-28,L3MBTL1 inh-2=0.075*;L3MBTL1 ctr=u
CC(C)Nc1ccc(Nc2ccnc3cc4ccccc4cc23)cc1,0%,14µM*,-81*,-1%,-70*,L3MBTL1 inh-2=21*;L3MBTL1 ctr=1%
c1cc(-c2ccsc2)n2cnnc2c1,x,x,-1,x,-1,
CCc1ccc(NC(=S)Nc2ccc3[nH]c(=O)[nH]c3c2)cc1,-1%,-2%,-22,-7%,0,
COC(=O)[C@@]12C[C@@H](CC(=O)NCc3cccc4ccccc34)C(=O)N(Cc3ccc4c(c3)OCO4)C1=CCC(C)(C)C2,x,x,-1,x,-11,
CCOc1ccc(NC(=O)CN2CC(c3ccccc3)CC2=O)cc1 (stereo unspecified),0%,11%,5,-16%,8,
CC(C)(C)S(=O)N1Cc2ccc(CO)cc2[C@@H]1CCO (stereo partly specified),x,x,34,x,31,
O=C(CN1CCOCC1)N/N=C/c1cccc2ccccc12,3%,2%,1,1%,1,
Cc1ccc(C=Nc2ccc(N(C)C)cc2)o1,11%,u,-68*,-3%,u,
CN=C1NC(C)(C)C2CCC(C)(CC2)S1,x,x,-4,x,5,
SMILES,B2AR arrestin,L3MBTL1 inh-1,CtBP-E1A blk,Eya2 inh,Six1-Eya2 inh,others
Oc1ccc(N=Nc2c(O)ccc3ccccc23)cc1,0%,18µM*,-75*,-18%,-70*,
O=C(N/N=C(\Cc1ncc[nH]1)c1ccccc1)c1ccncc1,0%,x,-90*,-27%,-82*,
O=C(NC(=S)NNC(=O)c1ccccc1O)c1ccccc1,0%,x,-94*,13%,-75*,
COc1ccc2c(c1O)C(=O)c1ccccc1C2=O,0%,0%,x,-1%,x,
C=C1C[C@@]23CC[C@H]4[C@@](C)(CCC[C@@]4(C)C(=O)OC4OC(CO)C(O)C(O)C4O)[C@@H]2CC[C@]1(OC1OC(CO)C(O)C(O)C1OC1OC(CO)C(O)C(O)C1O)C3 (stereo partly specified),x,x,x,0%,x,
COc1cc(C2Nc3cccc4cccc(c34)N2)ccc1OC(C)=O,-1%,u,-23,3%,-20,
Cc1nnc(N2C(=O)c3oc4ccccc4c(=O)c3C2c2ccco2)s1 (stereo unspecified),0%,22µM*,-28,20%,u,L3MBTL1 inh-2=u;L3MBTL1 ctr=8%
CCS(=O)(=O)c1ccc(O)c(NC(=O)NC2CCCCC2)c1,0%,x,11,-2%,4,
Nc1nc(-c2ccc(Cl)cc2)c(N=Nc2ccc(S(=O)(=O)N3CCOCC3)cc2)s1,0%,-6%,-8,7%,-13,
COC(=O)C1=C(C(=O)OC)[C@@H]2N(C)c3ccc(OC)cc3[C@@]23C[C@@H](C(=O)OC)N(C(=O)c2cc(C)oc2C)C3=N1,x,x,-30,x,u,
CCOc1ccc(OCc2ccc(C(=O)O)o2)cc1,-1%,32µM*,14,-15%,0,L3MBTL1 inh-2=11*;L3MBTL1 ctr=1%
C=CCN1C(=O)c2ccc(C(=O)N3CCN(S(=O)(=O)c4ccccc4Br)CC3)cc2C1=O,-1%,-2%,-1,-5%,0,
C=CCSC1=N/C(=C\c2ccc3c(c2)OCO3)C(=O)S1,-1%,13%,-8,-1%,13,
Cc1cc(C)cc(NC(=O)C2CCN(C(=O)c3cccs3)CC2)c1,0%,x,3,2%,4,
Cc1ccc(C)c(NC(=S)N(CCN(C)C)C(C)c2ccccn2)c1 (stereo unspecified),0%,x,-65*,3%,-70*,
CC(NNC(=S)N1CCN(c2ccccn2)CC1)c1nccc2ccccc12 (stereo unspecified),x,x,3,x,-92*,
CC1=NOC(=O)/C1=C\c1ccc(-c2ccc(Br)cc2C(=O)O)o1,0%,22µM*,0,9%,-13,L3MBTL1 inh-2=27*;L3MBTL1 ctr=2%
O=C(O)c1ccc(S(=O)(=O)Nc2ccc(O)c(Sc3nc4ccccc4s3)c2)cc1,0%,22µM*,-1,-1%,-8,L3MBTL1 inh-2=7.5*;L3MBTL1 ctr=-5%
CN(C)c1ccc(CNc2ncc(Br)cc2Br)cc1,0%,u,u,11%,-66*,
Oc1ccc(-c2csc(Nc3cccc4ccccc34)n2)cc1O,0%,25µM*,-10,15%,-18,
COc1ccc(C2=Nn3c(nnc3-c3ccccc3OC)SC2)cc1OC,0%,1%,u,-5%,-29,
CCCC1Nc2ccc(C(=O)O)cc2C2C=CCC12 (stereo unspecified),-1%,10µM*,-5,2%,u,L3MBTL1 inh-2=3.8*;L3MBTL1 ctr=-20%
COc1ccc(/C=N/N2CCN(c3ccccc3OC)CC2)cc1OC,0%,-5%,-3,2%,-2,
CCN(CC)c1ccc(/C=N/N2CCN(Cc3ccccc3)CC2)cc1,0%,x,u,2%,u,
